This is part of a sample that, as a whole, favours compounds with a hit. Of some 83,000 tested, about 20% had one in any assay.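 Values shown are percent growth following 48 h exposure of cells in 96-well plates to a single concentration of compound; below 10 was considered active.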 Values without a mark were called inactive. Active and inactive are the calls of the source.
Key:
Assay in all cases: NCI-60 one-dose screen, 48 h (100 = growth as untreated, 0 = no growth, -100 = all killed)
Conditions in all cases: 10 µM unless noted
[1] = test system: RPMI-8226 leukemia
[2] = test system: OVCAR-8 ovarian
[3] = test system: OVCAR-5 ovarian
[4] = test system: OVCAR-4 ovarian
[5] = test system: SK-OV-3 ovarian
[6] = test system: IGROV1 ovarian
[7] = test system: OVCAR-3 ovarian
[8] = test system: HS 578T breast
[9] = test system: NCI/ADR-RES ovarian
[10] = test system: T-47D breast
[11] = test system: BT-549 breast
[12] = test system: MDA-MB-435 melanoma
[13] = test system: SW-620 colon
[14] = test system: MCF7 breast
[15] = test system: HCT-116 colon
[16] = test system: HCC-2998 colon
[17] = test system: KM12 colon
[18] = test system: SR leukemia

| SMILES | growth [1] | growth [2] | growth [3] | growth [4] | growth [5] [%] | growth [6] | growth [7] | growth [8] | growth [9] | growth [10] | growth [11] | growth [12] | growth [13] | growth [14] | growth [15] | growth [16] | growth [17] | growth [18] |
| --- | --- | --- | --- | --- | --- | --- | --- | --- | --- | --- | --- | --- | --- | --- | --- | --- | --- | --- |
| O=[N+]([O-])c1ccc(NS(=O)(=O)c2ccc(Cl)c(Cl)c2)cc1 | 35.6% | 79.2% | 113% | 63.4% | 94.3 | 88.7% | 78.3% | 93.7% | 83.2% | 60.2% | 76.8% | 88.9% | 103% | 79.7% | 85.3% | 68.9% | 90.1% | – |
| COc1ccc(/C=C2\CCc3ccccc3C2=O)cc1 | 82.1% | 90% | 109% | 89.6% | 102 | 81.8% | 89.6% | 97.3% | 60.5% | 92.5% | 97.9% | 9.53% (active) | 66.9% | 85.7% | 94.3% | 80.4% | 44.6% | – |
| O=C1/C=C/[C@@H](O)[C@@H]2C[C@@H](O)C[C@H]2/C=C/CCC[C@H](CO)O1 | 37.4% | 35.4% | 52.8% | 26.2% | 50.7 | 49.9% | -2.9% (active) | 35.5% | 15.9% | 32.5% | 20.1% | 18.5% | 10.5% | -2.04% (active) | 2.08% (active) | -22.5% (active) | 2.96% (active) | – |
| COc1cc(/C=C/C(=O)CC(=O)/C=C/c2ccc(OC(=O)C3C4CC5CC(C4)CC3C5)c(OC)c2)ccc1OC(=O)C1C2CC3CC(C2)CC1C3 (centres undefined) | 112% | 97.2% | 87.2% | 105% | 110 | 33.3% | 118% | 129% | 107% | 99.4% | 108% | 112% | 113% | 110% | 93% | 98.8% | 107% | – |
| Cc1cc(C(=O)Nc2ccc3cc(CN4CCOCC4)ccc3n2)c(C)n1-c1ccccc1 | -21% (active) | 4.27% (active) | 83.1% | 6.66% (active) | 81.1 | 66.4% | 26.7% | 82.3% | -5.82% (active) | -2.49% (active) | -1.74% (active) | 4.74% (active) | 64.1% | 7.41% (active) | 29.4% | 50.8% | 11% | – |
| N#Cc1c(NC(=O)c2ccco2)[n+]([O-])c2cc(Cl)c(Cl)cc2[n+]1[O-] | 92.2% | 100% | 87.4% | 100% | 118 | -12.2% (active) | 109% | 84.4% | 88.7% | 112% | 94.4% | 126% | 119% | 87.8% | 105% | 109% | 131% | – |
| COc1cc(C(=O)c2cc3c(cc2C)OCO3)cc(OC)c1OC | 39.1% | 20.4% | 43.1% | 38% | 11.1 | 25.1% | 5.31% (active) | 44.3% | 15.3% | 58.2% | 68.3% | -49% (active) | 25.6% | 13.6% | 15.9% | 10.1% | 16.5% | – |
| COc1cc(OC)c2c(c1Cl)O[C@]1(C2=O)C(OCc2ccccc2)=CC(=O)C[C@H]1C | – | – | 17.2% | 39.2% | 10.2 | 3.14% (active) | -23.5% (active) | 18.7% | 7.55% (active) | 8.09% (active) | 24.2% | -44.5% (active) | 19.8% | 12.7% | 7.75% (active) | -5.11% (active) | 7.93% (active) | 7.41% (active) |
| COP(=O)(OC)C(c1ccccc1)(c1ccccc1)c1ccccc1 | 87.5% | 94.6% | 101% | 93.2% | 108 | -9.3% (active) | 86.7% | 94.5% | 95.9% | 88.8% | 117% | 91.2% | 98.1% | 103% | 73.1% | 114% | 93.7% | – |
| CCOc1cc(/C=C/C(=O)C(C(=O)/C=C/c2ccc(OC(=O)CNc3nc4ccccc4[nH]3)c(OCC)c2)C(=O)CNc2nc3ccccc3[nH]2)ccc1OC(=O)CNc1nc2ccccc2[nH]1 | -74.4% (active) | 9.36% (active) | 11.5% | 26.9% | 29.4 | -33.2% (active) | -2.21% (active) | -4.12% (active) | 24.3% | 37.3% | -31.3% (active) | -37.6% (active) | -71.4% (active) | 0.893% (active) | -61.3% (active) | -41.5% (active) | -70.8% (active) | – |
| CCOC(=O)Nc1ccc2c3c(cccc13)-c1ccccc1-2 | – | – | 63.6% | 48.5% | 62.7 | 20.9% | -19.8% (active) | 16.6% | 7.96% (active) | 58.7% | 26.1% | -9.66% (active) | 14.9% | 15.8% | 16.6% | 41.2% | 18.3% | 13.6% |
| COc1cccc(/C=C2\Cc3ccccc3C2=O)c1 | 98.6% | 97.2% | 111% | 101% | 101 | 99.3% | 110% | 111% | 105% | 100% | 103% | 96.7% | 104% | 58.8% | 96.3% | 105% | 95.2% | – |
| CCOc1cc(/C=C/C(=O)C(C(=O)/C=C/c2ccc(OC(=O)CNc3nnc(C)s3)c(OCC)c2)C(=O)CNc2nnc(C)s2)ccc1OC(=O)CNc1nnc(C)s1 | -68.3% (active) | 2.17% (active) | -11.7% (active) | 23.1% | 43.6 | -53.7% (active) | 11.3% | 10.1% | 7.78% (active) | 68.2% | -56.2% (active) | -8.14% (active) | -64.8% (active) | -6.02% (active) | -77.7% (active) | -64.8% (active) | -64.4% (active) | – |
| BrC1CC(Br)c2c1c1c(c3c2C(Br)CC3Br)C(Br)CC1Br (centres undefined) | 92.9% | 85.2% | 99.2% | 106% | 102 | -20.2% (active) | 150% | 93.6% | 91% | 91.8% | 125% | 103% | 83% | 49.6% | 80.9% | 87.5% | 129% | – |
| O=C1/C(=C/c2ccccc2Cl)CCc2ccccc21 | 95.4% | 96.7% | 109% | 110% | 116 | 97.3% | 112% | 99.1% | 102% | 105% | 108% | 95.4% | 110% | 87.9% | 99.5% | 102% | 108% | – |
| O=c1ccn(C2CC=C(CO)O2)c(=O)[nH]1 (centres undefined) | 84.5% | 103% | 102% | 110% | 102 | 86.2% | 107% | 112% | 116% | 96.5% | 106% | 106% | 103% | 92% | 96% | 123% | 103% | – |
| COc1ccc2c(c1)sc1nc(-c3ccc(N(C)C)cc3)cn12 | 33% | 95.2% | 98.8% | 97.8% | 82.6 | 15.8% | 88.5% | 122% | 76.8% | 68.7% | 99% | 104% | 104% | 84% | 91.7% | 92% | 75.8% | – |
| CC(C)N(Cc1ccccc1)c1c(Cl)ssc1=O | 115% | 86.7% | 107% | 104% | 93.7 | -9.19% (active) | 92.5% | 109% | 107% | 98.9% | 90.9% | 108% | 110% | 101% | 99.9% | 113% | 106% | – |

— PubChem BioAssay (NCI)
